Results as given in PubChem BioAssay.
“And” between values parts separate entries of the source, which are not always exact repeats. Equal values may be shown once. Inconclusive results are not listed. The source made the active and inactive calls.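 The calls were made as follows, unless noted: active = normalized viability below 100% at a tested concentration; inactive = the rest.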

Columns and labels:
[1] = SU-DIPG-VI glioma cell viability, MIPE4.0 library, CellTiter-Glo luminescence, qHTS (AID 1347066; cut-off not given, nearly all actives have AC50 up to about 30 µM;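 also: cells exposed to compound for 48 hours before readout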); conditions: CellTiter-Glo ATP luminescence
[2] = sensitizers of A549 cells to miR-34 induction, primary screen, imaging, A549 dox-inducible miR-34, nuclei and caspase counts (AID 1347080;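 active = compounds whose cell count with miR-34 switched on is under 0.7 times the count with it off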); conditions: A549 miR-34 inducible, Hoechst nuclei count, 48 h
[3] = survival rescue of mitochondrial mutant cells in low glucose, primary screen, MELAS cybrids, Rieske KO mouse fibroblasts, CellTiter-Glo (AID 1508586;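 active = mean z-score across replicates of 1.96 or higher in either the MELAS or the Rieske mutant cell line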;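 also: z relative to plate mean and SD of compound and empty wells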)
[4] = target: NAD(+) hydrolase SARM1 (Homo sapiens) (UniProt Q6SZW1); test: SARM1 TIR NADase inhibitors, cell lysate, NAD-Glo luminescence (AID 1508614;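 active = compound whose remaining NAD level is above about 45 nM, limit read from the data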;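 also: higher remaining NAD means stronger inhibition of SARM1 NADase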); conditions: SAM-TIR HEK293T lysate NADase, at 1 µM, stronger effect = higher value
Chain of NAD(+) hydrolase SARM1 (Homo sapiens) (Q6SZW1 whole entry, looked up): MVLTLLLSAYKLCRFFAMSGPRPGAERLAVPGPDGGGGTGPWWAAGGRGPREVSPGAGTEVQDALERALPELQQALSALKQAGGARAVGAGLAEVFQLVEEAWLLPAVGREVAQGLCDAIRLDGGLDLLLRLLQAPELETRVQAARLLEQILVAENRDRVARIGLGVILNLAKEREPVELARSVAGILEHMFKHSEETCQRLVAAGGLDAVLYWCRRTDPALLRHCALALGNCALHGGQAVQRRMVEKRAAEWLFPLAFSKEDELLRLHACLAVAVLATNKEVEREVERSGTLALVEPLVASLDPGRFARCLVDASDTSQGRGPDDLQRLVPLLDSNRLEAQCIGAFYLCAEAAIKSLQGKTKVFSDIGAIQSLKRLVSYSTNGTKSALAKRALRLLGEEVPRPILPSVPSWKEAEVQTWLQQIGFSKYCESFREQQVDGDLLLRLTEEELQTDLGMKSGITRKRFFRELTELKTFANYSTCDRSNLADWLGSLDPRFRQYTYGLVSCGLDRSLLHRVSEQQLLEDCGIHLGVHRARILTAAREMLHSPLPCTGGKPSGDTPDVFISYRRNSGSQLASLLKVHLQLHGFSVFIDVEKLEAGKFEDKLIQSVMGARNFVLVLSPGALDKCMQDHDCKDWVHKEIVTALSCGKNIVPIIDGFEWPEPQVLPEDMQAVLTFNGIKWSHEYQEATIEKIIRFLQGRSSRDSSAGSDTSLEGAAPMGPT

[5] = viability rescue of complex I mutant cybrids, primary screen, cell-based, galactose medium, ATP luminescence (AID 1645843;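 active = z-score of at least 1.8 in each of two replicates, scored against plate mean and spread of sample wells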;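 also: positive z means more ATP and so rescue of galactose-driven cybrid death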); conditions: complex I mutant cybrid cells, 72 h, stronger effect = higher value
[6] = phospholipid biosynthesis inhibitors in animal cells, primary screen, cell-based, LOPAC library, screen 4 (AID 1347384; call rule not given here); conditions: phospholipid biosynthesis inhibition screen, at 10 µM
[7] = target: Mitogen-activated protein kinase 7 (Homo sapiens) (UniProt Q13164); test: ERK5 transactivation activators in reporter cells, primary screen, cell-based, HTS (AID 1508626;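 active = luciferase signal above three times the same-plate solvent-only control wells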;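 also: luciferase driven by Gal4-ERK5 fusion binding five Gal4 sites before minimal TATA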); conditions: HeLa Gal4-ERK5 transactivation, 18 h, at 5 µM, stronger effect = higher value
Chain of Mitogen-activated protein kinase 7 (Homo sapiens) (Q13164 whole entry, looked up, the tested form may be a part): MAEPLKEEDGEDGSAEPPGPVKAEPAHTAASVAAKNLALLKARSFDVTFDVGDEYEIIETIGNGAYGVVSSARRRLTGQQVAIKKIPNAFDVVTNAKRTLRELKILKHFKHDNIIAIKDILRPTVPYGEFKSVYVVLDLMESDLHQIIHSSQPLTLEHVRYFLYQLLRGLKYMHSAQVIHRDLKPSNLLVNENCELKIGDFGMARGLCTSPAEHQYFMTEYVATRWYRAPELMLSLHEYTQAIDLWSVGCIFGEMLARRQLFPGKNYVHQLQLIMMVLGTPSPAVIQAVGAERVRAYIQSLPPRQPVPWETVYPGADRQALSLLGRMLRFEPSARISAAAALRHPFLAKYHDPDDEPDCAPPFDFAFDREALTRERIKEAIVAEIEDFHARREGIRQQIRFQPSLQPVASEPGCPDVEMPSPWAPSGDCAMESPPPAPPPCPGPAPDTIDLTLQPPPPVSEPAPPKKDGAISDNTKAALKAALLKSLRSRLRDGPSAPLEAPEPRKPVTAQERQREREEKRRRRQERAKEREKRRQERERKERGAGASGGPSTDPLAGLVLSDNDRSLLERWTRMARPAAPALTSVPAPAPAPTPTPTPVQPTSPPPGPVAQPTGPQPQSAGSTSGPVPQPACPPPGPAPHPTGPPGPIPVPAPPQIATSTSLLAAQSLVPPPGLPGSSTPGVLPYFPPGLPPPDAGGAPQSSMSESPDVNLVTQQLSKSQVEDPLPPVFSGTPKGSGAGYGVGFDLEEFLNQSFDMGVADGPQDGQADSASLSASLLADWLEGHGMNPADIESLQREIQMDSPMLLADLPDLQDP

[8] = modifiers of HSF1 nuclear foci, imaging, Selleck Cancer Library (AID 1347162; in the data active = plate-normalised HSF1 focus index below about 0.46); conditions: human cells, at 10 µM; SSMD: measured here: HSF1 foci SSMD mean; cell count: measured here: cell number; plate-normalised HSF1 focus index: stronger effect = lower value
[9] = ovarian cancer cell viability with rucaparib, profiling panel, oncology-focused library, rucaparib conditional (AID 1508598); conditions: patient-derived ovarian cancer cells, CellTiter-Glo viability, 144 h, stronger effect = lower value
[10] = stronger effect = lower value, cell number ratio, induced over uninduced
[11] = measured here: relative caspase fold change +Dox/-Dox
[12] = measured here: total cells with miR-34 induction, stronger effect = lower value
[13] = measured here: total cells without miR-34 induction
[14] = MELAS cybrid survival, CellTiter-Glo 48 h, stronger effect = higher value
[15] = Rieske KO mouse fibroblast survival, CellTiter-Glo 72 h

COC(=O)Nc1nc2ccc(S(=O)c3ccccc3)cc2[nH]1 (stereo unspecified)
5050 and 7040 and 4970: cell count [2, 13]
inactive: outcome [1] | fold change [2, 10] 1 and 0.95 and 1.02 | z-score [3, 14] -0.274 and -0.559 and -0.178 | remaining NAD [4] 10 nM | z-score [5] -0.185
5070 and 6690 and 5080: cell count [2, 12]
0.754 and 0.142 and 0.645: z-score [3, 15]
0.565 and 3.46 and 0.832: fold change [2, 11]

CC(C)NCC(O)COc1ccc(COCCOC(C)C)cc1 (stereo unspecified)
0.385 and -0.329: z-score [3, 15]
inactive: outcome [1] | outcome [6] | z-score [3, 14] -0.423 and -0.586 | remaining NAD [4] 10 nM | luciferase signal [7] 84 AU | z-score [5] 0.495 and 0.79 and 0.73

CS(=O)(=O)c1ccc([C@@H](O)[C@@H](CO)NC(=O)C(Cl)Cl)cc1
-3.27: z-score [3, 15]
8380 and 11100: cell count [2, 13]
7540 and 11000: cell count [2, 12]
1.05 and 2.01: fold change [2, 11]
inactive: outcome [1] | fold change [2, 10] 0.9 and 0.984 | z-score [3, 14] 0.78 | remaining NAD [4] 23 nM | luciferase signal [7] 44 AU

COc1ccc2c(c1)c(CC(=O)OCC(=O)O)c(C)n2C(=O)c1ccc(Cl)cc1
0.51 and 0.248 and -0.275: z-score [3, 15]
1.04 and 0.882 and 1.4: fold change [2, 11]
8990 and 8100 and 8980: cell count [2, 12]
9840 and 9530 and 10500: cell count [2, 13]
inactive: outcome [1] | fold change [2, 10] 0.914 and 0.85 and 0.854 | z-score [3, 14] -0.366 and 0.477 and -0.419 | remaining NAD [4] 10 nM | luciferase signal [7] 52 AU | z-score [5] 0.565

CC(c1cc2ccccc2s1)N(O)C(N)=O (stereo unspecified)
inactive: outcome [1] | plate-normalised HSF1 focus index [8] 1.14 | z-score [3, 14] -0.393 and -0.528 and -0.827 | viability ([9]; at 0.000305 µM, OCI-C5x cells, with rucaparib 10 µM, 100% = cells with rucaparib alone) 111% | viability ([9]; at 0.000305 µM, OCI-C5x cells, without rucaparib) 124% | viability ([9]; at 0.00122 µM, OCI-C5x cells, without rucaparib) 121% | viability ([9]; at 0.00488 µM, OCI-C5x cells, with rucaparib 10 µM, 100% = cells with rucaparib alone) 128% | viability ([9]; at 0.00488 µM, OCI-C5x cells, without rucaparib) 122% | viability ([9]; at 0.0195 µM, OCI-C5x cells, with rucaparib 10 µM, 100% = cells with rucaparib alone) 119% | viability ([9]; at 0.0195 µM, OCI-C5x cells, without rucaparib) 125% | viability ([9]; at 0.0781 µM, OCI-C5x cells, with rucaparib 10 µM, 100% = cells with rucaparib alone) 103% | viability ([9]; at 0.0781 µM, OCI-C5x cells, without rucaparib) 125% | viability ([9]; at 0.0781 µM, OCI-P5x cells, without rucaparib) 118% | viability ([9]; at 0.313 µM, OCI-C5x cells, with rucaparib 10 µM, 100% = cells with rucaparib alone) 113% | viability ([9]; at 0.313 µM, OCI-C5x cells, without rucaparib) 121% | viability ([9]; at 0.313 µM, OCI-P5x cells, with rucaparib 20 µM, 100% = cells with rucaparib alone) 115% | viability ([9]; at 0.313 µM, OCI-P5x cells, without rucaparib) 123% | viability ([9]; at 1.25 µM, OCI-C5x cells, with rucaparib 10 µM, 100% = cells with rucaparib alone) 109% | viability ([9]; at 1.25 µM, OCI-C5x cells, without rucaparib) 124% | viability ([9]; at 1.25 µM, OCI-P5x cells, with rucaparib 20 µM, 100% = cells with rucaparib alone) 106% | viability ([9]; at 1.25 µM, OCI-P5x cells, without rucaparib) 124% | viability ([9]; at 5 µM, OCI-C5x cells, with rucaparib 10 µM, 100% = cells with rucaparib alone) 113% | viability ([9]; at 5 µM, OCI-C5x cells, without rucaparib) 129% | viability ([9]; at 5 µM, OCI-P5x cells, with rucaparib 20 µM, 100% = cells with rucaparib alone) 105% | viability ([9]; at 5 µM, OCI-P5x cells, without rucaparib) 116% | remaining NAD [4] 10 nM | luciferase signal [7] 36 AU | z-score [5] 0.465 and 0.63
0.713 and 0.986 and 1.26: z-score [3, 15]
active: viability ([9]; at 0.000305 µM, OCI-P5x cells, with rucaparib 20 µM, 100% = cells with rucaparib alone) 77.5% | viability ([9]; at 0.000305 µM, OCI-P5x cells, without rucaparib) 83.5% | viability ([9]; at 0.00122 µM, OCI-C5x cells, with rucaparib 10 µM, 100% = cells with rucaparib alone) 98.9% | viability ([9]; at 0.00122 µM, OCI-P5x cells, with rucaparib 20 µM, 100% = cells with rucaparib alone) 61% | viability ([9]; at 0.00122 µM, OCI-P5x cells, without rucaparib) 79.9% | viability ([9]; at 0.00488 µM, OCI-P5x cells, with rucaparib 20 µM, 100% = cells with rucaparib alone) 48.8% | viability ([9]; at 0.00488 µM, OCI-P5x cells, without rucaparib) 63.4% | viability ([9]; at 0.0195 µM, OCI-P5x cells, with rucaparib 20 µM, 100% = cells with rucaparib alone) 47.6% | viability ([9]; at 0.0195 µM, OCI-P5x cells, without rucaparib) 63.9% | viability ([9]; at 0.0781 µM, OCI-P5x cells, with rucaparib 20 µM, 100% = cells with rucaparib alone) 97.3%
7010: cell count [8]
2.48: SSMD [8]
